Source: PubChem BioAssay (Tox21)
Inconclusive results are not listed. Entries that show only a call come without a potency. The source made the active and inactive calls. Unless noted, calls come from the whole dose curve; as a rule, active = well fitted curve in the direction sought with a large enough effect in the repeat runs; inconclusive = weak or mixed curves; inactive = no such curve, though single readings can be large; an effect the other way counts as inactive or inconclusive.

Tests used:
[1] = qHTS assay to identify small molecule antagonists of the thyroid receptor (TR) signaling pathway - cell viability counter screen (AID 743064); note: nearly all actives have a fitted effect of over 50% in size; note: potency is the fitted concentration of half-maximal effect
How it was run: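 In-well cytotoxicity read by CellTiter-Fluor (30 min, 37 C) following 23.5 h exposure of GH3 cells bearing a TRE-luciferase sensor. Compounds were added alongside 1 nM (final) T3 to drive TR transactivation.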

[2] = qHTS assay to identify small molecule antagonists of the thyroid receptor (TR) signaling pathway (AID 743065); note: nearly all actives have a fitted effect of over 55% in size; note: potency is the fitted concentration of half-maximal effect
How it was run: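 Antagonism measured as loss of luciferase signal in GH3 cells stably carrying a TRE-luciferase reporter, co-treated with compound and T3 (1 nM final) for 23.5 h at 37 C. Viability was read in the same well by CellTiter-Fluor.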

[3] = tested on: thyroid hormone receptor (rat, GH3 cells); experiment: qHTS assay to identify small molecule agonists of the thyroid receptor (TR) signaling pathway (AID 743066; calls by dose curve)
[4] = qHTS assay to identify small molecule antagonists of the estrogen receptor alpha (ER-alpha) signaling pathway - cell viability counter screen (AID 743074; calls by dose curve;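 note: HEK293 cells carrying ER-alpha-UAS-bla reporter stimulated with 17beta-estradiol; nearly all actives have a fitted effect of over 45% in size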)
[5] = biological target: Estrogen receptor (Homo sapiens) (UniProt P03372); experiment: qHTS assay to identify small molecule agonists of the estrogen receptor alpha (ER-alpha) signaling pathway (AID 743075; calls by dose curve;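 note: HEK293 GripTite cells with ER-alpha and UAS-driven beta-lactamase reporter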)
Chain of Estrogen receptor (Homo sapiens) (P03372 whole entry, looked up): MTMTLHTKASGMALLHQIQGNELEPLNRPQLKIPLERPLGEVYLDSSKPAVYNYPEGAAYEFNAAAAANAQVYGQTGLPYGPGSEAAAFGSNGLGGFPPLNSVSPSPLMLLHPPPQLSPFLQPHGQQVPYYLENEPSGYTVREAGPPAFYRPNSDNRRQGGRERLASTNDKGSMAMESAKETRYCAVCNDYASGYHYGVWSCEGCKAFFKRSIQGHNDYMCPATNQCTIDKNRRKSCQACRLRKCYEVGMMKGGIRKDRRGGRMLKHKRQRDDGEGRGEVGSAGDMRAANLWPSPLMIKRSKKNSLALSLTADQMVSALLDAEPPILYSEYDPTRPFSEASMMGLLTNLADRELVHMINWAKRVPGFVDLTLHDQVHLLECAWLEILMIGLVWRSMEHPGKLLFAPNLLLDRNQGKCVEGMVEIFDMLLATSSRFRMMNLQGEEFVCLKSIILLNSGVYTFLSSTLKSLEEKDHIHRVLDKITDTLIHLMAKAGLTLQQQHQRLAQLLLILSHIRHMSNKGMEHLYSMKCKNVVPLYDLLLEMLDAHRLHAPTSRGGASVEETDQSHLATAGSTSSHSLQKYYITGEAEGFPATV

[6] = biological target: Estrogen receptor (Homo sapiens) (UniProt P03372); experiment: qHTS assay to identify small molecule agonists of the estrogen receptor alpha (ER-alpha) signaling pathway using the BG1 cell line (AID 743079); note: nearly all actives have a fitted effect of over 20% in size; note: potency is the fitted concentration of half-maximal effect
[7] = qHTS assay to identify small molecule antagonists of the estrogen receptor alpha (ER-alpha) signaling pathway using the BG1 cell line (AID 743080; calls by dose curve;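 note: BG1 cells stimulated with 17beta-estradiol alongside compound; series mostly up to about 70 µM; nearly all actives have a fitted effect of over 25% in size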)
How it was run: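 Seeding, 24 h rest, compound transfer from DMSO, 17beta-estradiol addition, 21.5 h incubation, CellTiter-Fluor (30 min, 37 C), then ONE-Glo (30 min, room temperature): this sequence was run on BG1-Luc-4E2 reporter cells.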

[8] = qHTS assay to identify small molecule antagonists of the estrogen receptor alpha (ER-alpha) signaling pathway using the BG1 cell line - cell viability counter screen (AID 743081);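 note: compound given together with 17beta-estradiol as the ER stimulus; series mostly up to about 70 µM; nearly all actives have a fitted effect of over 45% in size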
Aromatase (Homo sapiens) = Aromatase (Homo sapiens) (UniProt P11511); experiment: qHTS assay to identify aromatase inhibitors (AID 743083); note: nearly all actives have a fitted effect of over 55% in size; note: potency is the fitted concentration of half-maximal effect
Chain of Aromatase (Homo sapiens) (P11511 whole entry, looked up): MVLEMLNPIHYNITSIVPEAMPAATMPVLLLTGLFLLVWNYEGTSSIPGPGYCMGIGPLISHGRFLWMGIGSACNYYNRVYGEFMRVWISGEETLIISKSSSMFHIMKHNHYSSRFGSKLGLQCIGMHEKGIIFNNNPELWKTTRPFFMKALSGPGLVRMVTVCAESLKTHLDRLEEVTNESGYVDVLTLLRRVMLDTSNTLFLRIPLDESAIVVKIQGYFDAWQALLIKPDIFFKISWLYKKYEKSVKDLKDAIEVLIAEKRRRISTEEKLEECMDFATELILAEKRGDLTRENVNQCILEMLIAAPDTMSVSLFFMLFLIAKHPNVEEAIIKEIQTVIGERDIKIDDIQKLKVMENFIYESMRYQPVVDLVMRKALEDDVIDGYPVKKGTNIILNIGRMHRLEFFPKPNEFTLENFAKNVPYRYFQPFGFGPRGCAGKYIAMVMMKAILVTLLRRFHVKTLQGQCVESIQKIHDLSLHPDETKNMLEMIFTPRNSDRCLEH

[9] = qHTS assay to identify aromatase inhibitors - cell viability counter screen (AID 743084);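 note: cells stimulated with testosterone during compound exposure; nearly all actives have a fitted effect of over 55% in size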
[10] = biological target: Aryl hydrocarbon receptor (Homo sapiens) (UniProt P35869); experiment: qHTS assay to identify small molecule that activate the aryl hydrocarbon receptor (AhR) signaling pathway (AID 743085); note: nearly all actives have a fitted effect of over 15% in size; note: potency is the fitted concentration of half-maximal effect;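 for activation: HG2L7.5c1 human HepG2 liver cells with stably integrated DRE-driven firefly reporter; series mostly up to about 70 µM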
Chain of Aryl hydrocarbon receptor (Homo sapiens) (P35869 whole entry, looked up): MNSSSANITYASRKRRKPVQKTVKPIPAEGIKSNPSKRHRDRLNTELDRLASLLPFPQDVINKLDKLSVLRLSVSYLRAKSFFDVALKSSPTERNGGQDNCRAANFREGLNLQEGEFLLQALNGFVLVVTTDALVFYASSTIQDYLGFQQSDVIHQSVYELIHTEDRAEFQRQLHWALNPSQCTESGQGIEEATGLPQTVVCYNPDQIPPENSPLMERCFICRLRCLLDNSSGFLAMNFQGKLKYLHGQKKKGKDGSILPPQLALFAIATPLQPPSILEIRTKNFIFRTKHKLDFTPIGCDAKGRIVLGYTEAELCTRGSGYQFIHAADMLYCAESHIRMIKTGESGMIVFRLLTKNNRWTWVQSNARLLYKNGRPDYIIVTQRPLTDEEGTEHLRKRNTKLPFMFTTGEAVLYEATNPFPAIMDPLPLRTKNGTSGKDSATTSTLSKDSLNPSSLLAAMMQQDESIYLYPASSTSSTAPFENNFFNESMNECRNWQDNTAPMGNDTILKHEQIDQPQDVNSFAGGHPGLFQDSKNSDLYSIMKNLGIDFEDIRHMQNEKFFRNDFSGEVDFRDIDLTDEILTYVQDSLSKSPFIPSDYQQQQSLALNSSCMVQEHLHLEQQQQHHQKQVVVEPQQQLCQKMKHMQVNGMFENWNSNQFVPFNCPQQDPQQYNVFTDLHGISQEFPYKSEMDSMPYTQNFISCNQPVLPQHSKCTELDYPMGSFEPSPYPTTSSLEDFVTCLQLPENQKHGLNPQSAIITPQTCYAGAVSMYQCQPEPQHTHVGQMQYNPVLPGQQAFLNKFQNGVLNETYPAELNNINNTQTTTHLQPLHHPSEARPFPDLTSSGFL
How it was run: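 Luminescence (ONE-Glo) from a dioxin-responsive-element luciferase reporter in HG2L7.5c1 HepG2 cells after 24 hr compound exposure at 37C; viability measured by CellTiter-Fluor fluorescence beforehand.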

[11] = qHTS assay to identify small molecule that activate the aryl hydrocarbon receptor (AhR) signaling pathway - cell viability counter screen (AID 743086); note: nearly all actives have a fitted effect of over 45% in size; note: potency is the fitted concentration of half-maximal effect
How it was run: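 Cytotoxicity counter screen: CellTiter-Fluor signal (30 min, 37 C) in 4000 HepG2 cells/well carrying the DRE-luciferase reporter, following 24 h compound exposure at 37 C.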

[12] = biological target: Peroxisome proliferator-activated receptor gamma (Homo sapiens) (UniProt P37231); experiment: qHTS assay to identify small molecule agonists of the peroxisome proliferator-activated receptor gamma (PPARg) signaling pathway (AID 743094; active = well fitted activation curve with a large enough effect in the signal ratio in the repeat runs, not every such curve was filed as active; the % refers to the signal ratio)
Chain of Peroxisome proliferator-activated receptor gamma (Homo sapiens) (P37231 whole entry, looked up): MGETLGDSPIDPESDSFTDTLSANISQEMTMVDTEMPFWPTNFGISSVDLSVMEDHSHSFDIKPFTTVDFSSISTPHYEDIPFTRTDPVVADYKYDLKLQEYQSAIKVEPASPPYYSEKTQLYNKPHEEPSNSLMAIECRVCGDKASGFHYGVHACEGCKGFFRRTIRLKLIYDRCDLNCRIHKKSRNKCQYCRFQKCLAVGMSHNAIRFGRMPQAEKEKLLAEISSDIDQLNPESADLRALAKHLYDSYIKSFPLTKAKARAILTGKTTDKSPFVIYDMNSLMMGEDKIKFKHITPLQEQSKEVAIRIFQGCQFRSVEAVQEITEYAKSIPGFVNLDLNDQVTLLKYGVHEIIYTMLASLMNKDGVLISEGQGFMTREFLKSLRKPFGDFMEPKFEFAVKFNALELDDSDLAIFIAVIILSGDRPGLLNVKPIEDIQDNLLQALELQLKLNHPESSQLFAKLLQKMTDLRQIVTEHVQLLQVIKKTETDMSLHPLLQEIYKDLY
How it was run: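 Cells from the PPARg UAS-bla HEK293H line are plated and incubated 5 h at 37C. Compounds in DMSO are pinned in and left 17 h at 37C. LiveBLAzer B/G substrate is then added for 1 h at room temperature before fluorescence is measured.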

[13] = qHTS assay to identify small molecule antagonists of the peroxisome proliferator-activated receptor gamma (PPARg) signaling pathway - cell viability counter screen (AID 743194); note: nearly all actives have a fitted effect of over 55% in size
How it was run: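 Viability was measured as CellTiter-Glo luminescence in GeneBLAzer PPARg UAS-bla HEK293H cells. These cells had been exposed 17 h at 37 C to compounds together with rosiglitazone at 50 nM final, with the beta-lactamase readout taken in the same wells.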

[14] = qHTS assay for small molecule agonists of the antioxidant response element (ARE) signaling pathway - cell viability counter screen (AID 743203; calls by dose curve; note: nearly all actives have a fitted effect of over 55% in size)
How it was run: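 Cytotoxicity was tested in parallel with the ARE reporter screen. ARE-bla HepG2 cells were exposed to compounds for 16 hrs, and viability was taken from CellTiter-Glo luminescence.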

[15] = qHTS assay for small molecule activators of the heat shock response signaling pathway - cell viability counter screen (AID 743209); note: nearly all actives have a fitted effect of over 50% in size
How it was run: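 Cytotoxicity counter screen run in parallel with the HSE beta-lactamase reporter, using the same wells. HeLa HSE-bla cells received compound for 5 h at 37 C; ATP-based CellTiter-Glo luminescence was measured after 30 min at room temperature.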

[16] = qHTS assay for small molecule activators of the heat shock response signaling pathway (AID 743210; active = well fitted activation curve with a large enough effect in the signal ratio in the repeat runs, with a control signal flat, not every such curve was filed as active; the % refers to the signal ratio; note: series mostly up to about 63 µM)
How it was run: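 Compound exposure lasted 5 h at 37 C in HeLa cells carrying a heat-shock-element-driven beta-lactamase reporter. Read-out: fluorescence intensity after 2.5 h room-temperature loading with LiveBLAzer B/G FRET substrate.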

[17] = biological target: Peroxisome proliferator-activated receptor gamma (Homo sapiens) (UniProt P37231); experiment: qHTS assay to identify small molecule antagonists of the peroxisome proliferator-activated receptor gamma (PPARg) signaling pathway (AID 743191; calls by dose curve; note: series mostly up to about 63 µM; nearly all actives have a fitted effect of over 30% in size)
How it was run: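 Beta-lactamase reporter under UAS control in HEK293H PPARg-bla cells; compound treatment 17 h at 37C. Read-out: fluorescence intensity after 1 h room-temperature incubation with LiveBLAzer B/G FRET substrate.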

[18] = qHTS assay for small molecule agonists of the antioxidant response element (ARE) signaling pathway (AID 743202; active = well fitted activation curve with a large enough effect in the signal ratio in the repeat runs, not every such curve was filed as active; the % refers to the signal ratio)
How it was run: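 After 16 hours of compound treatment at 37 C, HepG2 cells with a stably integrated ARE-driven beta-lactamase reporter were loaded 2 hours at room temperature with LiveBLAzer B/G FRET substrate and fluorescence intensity measured.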

[19] = biological target: Estrogen receptor (Homo sapiens) (UniProt P03372); experiment: qHTS assay to identify small molecule antagonists of the estrogen receptor alpha (ER-alpha) signaling pathway (AID 743069; active = well fitted curve in the direction sought with a large enough effect in the signal ratio in the repeat runs, not every such curve was filed as active; the % refers to the signal ratio)
How it was run: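 Antagonist mode: compounds in DMSO were co-added with 17beta-estradiol to ER-alpha-bla HEK293 cells (2% charcoal-stripped serum) and left 18 h at 37C. Reporter inhibition was measured as FRET fluorescence after 2 h LiveBLAzer substrate at room temperature.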

SMILES	Potency [1]	Potency [2]	outcome [3]	outcome [4]	outcome [5]	Potency [6]	Potency [7]	outcome [8]	Potency (Aromatase (Homo sapiens))	Potency [9]	Potency [10]	Potency [11]	outcome [12]	outcome [13]	outcome [14]	outcome [15]	outcome [16]	Potency [17]	Potency [18]	outcome [19]
CCCCOCCOC(=O)COc1nc(Cl)c(Cl)cc1Cl	inactive	inactive	inactive	inactive	inactive	inactive	inactive	inactive	inactive	inactive	inactive	inactive	inactive	inactive	inactive	inactive	inactive	–	–	–
O=C(O)c1cc(Cl)cc([N+](=O)[O-])c1Cl	inactive	inactive	inactive	inactive	inactive	inactive	inactive	inactive	inactive	–	inactive	inactive	inactive	inactive	inactive	inactive	inactive	inactive	–	–
CCOC(=O)c1ccc(OC(=O)CCCCCN=C(N)N)cc1	inactive	inactive	inactive	inactive	inactive	14.3 µM (active)	inactive	inactive	inactive	inactive	inactive	inactive	inactive	–	–	inactive	inactive	inactive	inactive	–
O=C(O)Cc1cn(-c2ccccc2)nc1-c1ccc(Cl)cc1	inactive	inactive	inactive	inactive	inactive	inactive	inactive	inactive	inactive	inactive	inactive	inactive	–	inactive	inactive	–	inactive	–	–	–
Cc1cc2cc3c(C)cc(=O)oc3c(C)c2o1	inactive	inactive	inactive	inactive	inactive	inactive	–	inactive	inactive	inactive	inactive	–	inactive	inactive	inactive	inactive	inactive	inactive	inactive	–
CCCCCCCC/C=C\CCCCCCCC(=O)OCCCC	inactive	inactive	inactive	inactive	inactive	inactive	inactive	inactive	inactive	inactive	inactive	inactive	–	inactive	inactive	inactive	–	–	inactive	–
C=C(C)C1CCC(C)(O)CC1 (stereo not given)	inactive	inactive	inactive	inactive	inactive	inactive	inactive	inactive	inactive	inactive	inactive	inactive	inactive	inactive	inactive	inactive	inactive	inactive	–	–
COP(=O)(OC)OC(c1ccc(Cl)cc1)P(=O)(OC)OC (stereo not given)	inactive	inactive	inactive	inactive	inactive	inactive	inactive	inactive	inactive	inactive	inactive	inactive	inactive	inactive	–	inactive	–	inactive	inactive	–
CC(=O)/C=C/C1C(C)=CCC(C)C1(C)C (stereo not given)	inactive	inactive	inactive	inactive	inactive	inactive	inactive	inactive	inactive	inactive	inactive	inactive	–	inactive	inactive	inactive	–	inactive	–	–
N[C@@H](CCC(=O)Nc1ccc([N+](=O)[O-])cc1)C(=O)O	inactive	inactive	inactive	inactive	inactive	inactive	inactive	inactive	inactive	inactive	inactive	–	–	inactive	inactive	inactive	inactive	–	inactive	–
COC(=O)CCCCCCCC(=O)OC	inactive	inactive	inactive	inactive	inactive	inactive	inactive	inactive	inactive	inactive	inactive	–	inactive	inactive	inactive	inactive	–	inactive	–	–
Nc1nnc(-c2cccc(Cl)c2Cl)c(N)n1	inactive	inactive	inactive	inactive	–	–	–	inactive	inactive	inactive	inactive	inactive	inactive	inactive	–	inactive	inactive	inactive	inactive	–
NC(CO)C(=O)NNCc1ccc(O)c(O)c1O (stereo not given)	inactive	inactive	inactive	inactive	inactive	inactive	inactive	inactive	inactive	inactive	–	inactive	inactive	inactive	inactive	inactive	inactive	inactive	–	–
Cc1cccc(C)c1OCC(C)N (stereo not given)	inactive	inactive	inactive	inactive	inactive	inactive	inactive	inactive	inactive	inactive	–	inactive	–	inactive	inactive	inactive	inactive	inactive	–	–
COCCOCCOCCOCCOCCO	inactive	inactive	inactive	inactive	–	–	–	inactive	inactive	inactive	inactive	inactive	inactive	inactive	inactive	–	inactive	inactive	inactive	–
CCCCCOC(=O)CCC	inactive	inactive	inactive	inactive	–	–	–	inactive	inactive	inactive	inactive	inactive	inactive	inactive	inactive	–	–	inactive	–	–
COC(=O)CCc1ccc(OCC(O)CNC(C)C)cc1 (stereo not given)	inactive	inactive	inactive	inactive	–	–	–	inactive	inactive	inactive	inactive	inactive	inactive	inactive	inactive	inactive	–	inactive	inactive	–
CCN(C)C(=O)Oc1cccc([C@H](C)N(C)C)c1	inactive	inactive	inactive	inactive	inactive	inactive	inactive	inactive	inactive	inactive	inactive	inactive	inactive	inactive	–	inactive	inactive	inactive	inactive	–
COc1ccc(-c2cc(=O)c3c(O)cc(O[C@@H]4O[C@H](CO[C@@H]5O[C@@H](C)[C@H](O)[C@@H](O)[C@H]5O)[C@@H](O)[C@H](O)[C@H]4O)cc3o2)cc1O	inactive	inactive	inactive	inactive	inactive	inactive	inactive	inactive	inactive	inactive	29.8 µM (active)	inactive	inactive	inactive	inactive	inactive	inactive	–	–	–
CC(S)C(=O)NCC(=O)O (stereo not given)	inactive	inactive	inactive	inactive	–	–	–	inactive	inactive	inactive	inactive	inactive	inactive	inactive	inactive	inactive	–	inactive	inactive	–
CCCC(=O)C(C)=O	inactive	inactive	inactive	inactive	inactive	inactive	inactive	inactive	inactive	inactive	inactive	inactive	–	inactive	inactive	inactive	inactive	inactive	inactive	–
CN1C(C)(C)CCCC1(C)C	inactive	inactive	inactive	inactive	inactive	inactive	inactive	inactive	inactive	inactive	inactive	inactive	inactive	inactive	inactive	inactive	inactive	inactive	–	–
CNC(=O)[C@H]1O[C@@H](n2cnc3c(NCc4cc(Cl)ccc4OCc4cc(C)no4)ncnc32)[C@H](O)[C@@H]1N	–	–	–	–	inactive	inactive	inactive	–	–	–	–	–	–	–	–	–	–	–	–	–
Brc1ccc(-c2ccccc2)cc1	inactive	inactive	inactive	–	–	–	–	inactive	–	–	inactive	–	–	inactive	inactive	inactive	–	–	inactive	–
C[C@H](N)[C@H](O)c1cccc(O)c1	inactive	–	–	inactive	inactive	inactive	inactive	inactive	inactive	inactive	inactive	inactive	inactive	inactive	inactive	inactive	inactive	inactive	inactive	inactive
O=C(CCN1CCN(CCO)CC1)N1c2ccccc2Sc2ccc(C(F)(F)F)cc21	13.3 µM (active)	21.1 µM (active)	inactive	–	inactive	inactive	inactive	–	inactive	–	inactive	21.1 µM (active)	inactive	inactive	inactive	inactive	–	inactive	–	–
Cc1c(I)c(=O)n(-c2ccccc2)n1C	inactive	inactive	inactive	–	inactive	inactive	inactive	inactive	inactive	inactive	inactive	inactive	inactive	inactive	inactive	–	inactive	inactive	–	–
Cc1cc(Cl)c(C)cc1Cl	inactive	–	–	inactive	–	–	–	inactive	inactive	inactive	inactive	–	inactive	inactive	inactive	–	–	inactive	inactive	–
CCOc1cc([N+](=O)[O-])c(OCC)cc1N1CCOCC1	inactive	–	inactive	inactive	inactive	inactive	inactive	inactive	34.4 µM (active)	inactive	inactive	–	inactive	inactive	inactive	inactive	inactive	–	–	–
OCCCCC(O)CO (stereo not given)	inactive	inactive	–	inactive	–	–	–	inactive	inactive	inactive	inactive	inactive	inactive	inactive	inactive	inactive	inactive	inactive	inactive	–
